Where a name gives a salt, the structure may show the parent alone.
Tested on: MDA-MB-468
Experiment: phospho-S6 immunofluorescence (DAPI-normalised), per-plate z-score; higher = higher phospho-S6 signal (less pathway suppression)
Details: co-treatment: vehicle; 24 h
Method: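 GPCR-targeted compound library (MedChemExpress HY-L006) tested on MDA-MB-468 PTEN-null TNBC cells in 384-well plates at 0.1, 1 or 10 uM, combined with vehicle, GDC0941 450 nM or lapatinib 1 uM, for 24 h. Phospho-S6 (S240/244) immunofluorescence normalised to DAPI and expressed as a per-plate z-score; values are the mean of biological triplicates.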

| Compound | phospho-S6 immunofluorescence (z-score) |
| --- | --- |
| CNS(=O)(=O)CCc1ccc2[nH]cc(C3CCN(C)CC3)c2c1 [Naratriptan (hydrochloride)] (compound 10 µM) | 0.18 |
| CC(C)C(=O)OCC(=O)[C@@]12O[C@H](C3CCCCC3)O[C@@H]1C[C@H]1[C@@H]3CCC4=CC(=O)C=C[C@]4(C)[C@H]3[C@@H](O)C[C@@]12C [Ciclesonide] (compound 10 µM) | -1.25 |
| O=C1Cc2cc(CCN3CCN(c4nsc5ccccc45)CC3)c(Cl)cc2N1 [Ziprasidone (hydrochloride monohydrate)] (compound 10 µM) | -5.97 |
| COc1cc(N)cn[n+]1-c1ccccc1 [Amezinium (methylsulfate)] (compound 10 µM) | 0.03 |
| COc1cc2c(cc1OC)CC(=O)N(CCCN(C)C[C@H]1Cc3cc(OC)c(OC)cc31)CC2 [Ivabradine (hydrochloride)] (compound 10 µM) | -0.38 |
| COc1ccccc1Oc1c(NS(=O)(=O)c2ccc(C)cn2)nc(-c2ccncc2)nc1OC [Avosentan] (compound 10 µM) | -0.65 |
| C[C@@H](NCCCc1cccc(C(F)(F)F)c1)c1cccc2ccccc12 [Cinacalcet] (compound 10 µM) | -6.21 |
| C[C@H](CCC(=O)O)[C@H]1CC[C@H]2[C@@H]3CC[C@@H]4C[C@H](O)CC[C@]4(C)[C@H]3C[C@H](O)[C@]12C [Deoxycholic acid] (compound 10 µM) | -0.17 |
| CC(C)NC[C@H](O)COc1ccc(CCOCC2CC2)cc1 [Levobetaxolol (hydrochloride)] (compound 10 µM) | -0.19 |
| CN(C)CCCN1c2ccccc2CCc2ccc(Cl)cc21 [Clomipramine (hydrochloride)] (compound 10 µM) | -1.14 |
| CN(C)CCN(Cc1ccccc1)c1ccccn1 [Tripelennamine (hydrochloride)] (compound 10 µM) | -0.41 |
| N[C@@H](Cc1ccc(O)c(O)c1)C(=O)O (compound 10 µM) | -0.55 |
| COc1ccc(/C=C/C(=O)Nc2ccccc2C(=O)O)cc1OC [Tranilast (trans-)] (compound 10 µM) | 0.65 |
| CN1[C@@H]2CC[C@H]1C[C@@H](OC(c1ccccc1)c1ccccc1)C2 [Benztropine (mesylate)] (compound 10 µM) | 0.29 |
| Clc1ccc(CCCOCCCN2CCCCC2)cc1 [Pitolisant (hydrochloride)] (compound 10 µM) | -0.12 |
| COc1ccc2cc(OCC3(C(=O)O)CN(C(=O)c4ccc(F)cc4)C3)ccc2c1 (compound 10 µM) | 0.47 |
| CN(C)CC[C@@H](c1ccc(Cl)cc1)c1ccccn1 [Dexchlorpheniramine (maleate)] (compound 10 µM) | -0.33 |
| N#Cc1cc(NC(=O)C(=O)O)c(Cl)c(NC(=O)C(=O)O)c1 [Lodoxamide] (compound 10 µM) | 0.66 |
| CN(C)CCCN1c2ccccc2Sc2ccc(C(F)(F)F)cc21 [Triflupromazine (hydrochloride)] (compound 10 µM) | 2.53 |

| Compound | phospho-S6 immunofluorescence (z-score) |
| --- | --- |
| Cc1nc(C#Cc2cccnc2)cs1 [MTEP (hydrochloride)] (compound 10 µM) | -0.75 |
| COc1ccc(/C=C/C(=O)Nc2ccccc2C(=O)O)cc1OC [Tranilast] (compound 10 µM) | 0.33 |
| O=c1ccc2ccc(OCCCCN3CCN(c4cccc5sccc45)CC3)cc2[nH]1 [Brexpiprazole] (compound 10 µM) | -4.57 |
| O=c1cc(C(Cl)(Cl)Cl)oc2ccc(Cl)cc12 (compound 10 µM) | 0.44 |
| NC(=O)CC[C@H](N)C(=O)O [L-Glutamine] (compound 10 µM) | -0.12 |
| CCN(CC)CC#CCOC(=O)C(O)(c1ccccc1)C1CCCCC1 (configuration not stated) [Oxybutynin (chloride)] (compound 10 µM) | 0.53 |
| Cc1ccc(C(=O)Nc2ccc(S(=O)(=O)O)c3cc(S(=O)(=O)O)cc(S(=O)(=O)O)c23)cc1NC(=O)c1cccc(NC(=O)Nc2cccc(C(=O)Nc3cc(C(=O)Nc4ccc(S(=O)(=O)O)c5cc(S(=O)(=O)O)cc(S(=O)(=O)O)c45)ccc3C)c2)c1 [Suramin (sodium salt)] (compound 10 µM) | -0.09 |
| Brc1c(NC2=NCCN2)ccc2nccnc12 [UK 14,304 (tartrate)] (compound 10 µM) | 0.14 |
| Cc1ccc(F)cc1C(=O)Nc1ccc(C(=O)N2Cc3cccn3Cc3ccccc32)c(Cl)c1 [Lixivaptan] (compound 10 µM) | 0.62 |
| CN1C2CCCC1CC(NC(=O)c1nn(C)c3ccccc13)C2 (configuration not stated) [Granisetron (Hydrochloride)] (compound 10 µM) | -0.01 |
| CC1(C)O[C@@H]2C[C@H]3[C@@H]4CCC5=CC(=O)C=C[C@]5(C)[C@@]4(F)[C@@H](O)C[C@]3(C)[C@]2(C(=O)CO)O1 [Triamcinolone (acetonide)] (compound 10 µM) | -1.2 |
| CCNC(=O)[C@@H]1CCCN1C(=O)[C@H](CCCNC(=N)N)NC(=O)[C@H](CC(C)C)NC(=O)[C@@H](CC(C)C)NC(=O)[C@H](Cc1ccc(O)cc1)NC(=O)[C@H](CO)NC(=O)[C@H](Cc1c[nH]c2ccccc12)NC(=O)[C@H](Cc1c[nH]cn1)NC(=O)[C@@H]1CCC(=O)N1 [Leuprolide (Acetate)] (compound 10 µM) | 0.11 |
| CCOC(=O)O[C@]1(C(=O)OCCl)CC[C@H]2[C@@H]3CCC4=CC(=O)C=C[C@]4(C)[C@H]3[C@@H](O)C[C@@]21C [Loteprednol Etabonate] (compound 10 µM) | -1.08 |
| CC1OC2(CS1)CN1CCC2CC1 (configuration not stated) [Cevimeline (hydrochloride hemihydrate)] (compound 10 µM) | 0.89 |
| CCn1c(=O)c2c(nc(/C=C/c3ccc(OC)c(OC)c3)n2C)n(CC)c1=O [Istradefylline] (compound 10 µM) | -0.74 |
| Clc1ccc2c(c1)CCc1cccnc1C2=C1CCNCC1 [Desloratadine] (compound 10 µM) | 0.51 |
| Cc1ccc(Sc2ccccc2N2CCNCC2)c(C)c1 [Vortioxetine (hydrobromide)] (compound 10 µM) | -9.37 |
| CC(COc1ccccc1)N(CCCl)Cc1ccccc1 (configuration not stated) [Phenoxybenzamine (hydrochloride)] (compound 10 µM) | 0.39 |
